{"source": "ChEMBL document CHEMBL1157539", "about": "“Thousands of chemical starting points for antimalarial lead identification” (Nature, 2010)"}
{"tested_on": "Plasmodium falciparum", "assay": "GSK_TCMDC: Inhibition of Plasmodium falciparum 3D7 in whole red blood cells, using parasite LDH activity as an index of growth. Test compounds present at 2uM", "format": "functional", "units": {"Inhibition": "%"}}
{"smiles": "CCc1ccc(C2CCN(CCCCNC(=O)c3ccc(NC(=O)c4ccc(Cl)cc4)cc3)CC2)c(OCCO)c1", "Inhibition": 98}
{"smiles": "CCO[C@H]1CN[C@H](C#Cc2cc3c(Nc4ccc(OCc5cccc(F)c5)c(Cl)c4)ncnc3s2)C1.O=C(O)C(F)(F)F", "Inhibition": 100}
{"smiles": "N#Cc1cnc2cc(-c3cnc(CNCCN4CCOCC4)s3)ccc2c1Nc1ccc(Oc2ccccc2)cc1", "Inhibition": 97}
{"smiles": "CC(C)c1cccc(C(C)C)c1NC(=O)NNC(=O)c1ccc(CCN2CCC(c3nc(COCC(F)(F)F)c(-c4ccc(F)cc4)o3)CC2)cc1", "Inhibition": 88}
{"smiles": "C[C@@H](CC1CCCCC1)NCc1cccc(NS(=O)(=O)c2ccc(O)c(-c3ccno3)c2)c1.Cl", "Inhibition": 88}
{"smiles": "COc1cc2c(cc1OC)CN(CCCCc1ccc(NC(=O)c3cc(Cl)cc(Cl)c3)cc1)CC2", "Inhibition": 95}
{"smiles": "CCCc1c(Cl)cc(CNCCCNc2nc3ccncc3[nH]2)cc1Cl", "Inhibition": 98}
{"smiles": "COc1cc(NCCCNCc2cn(S(=O)(=O)c3ccccc3)c3ccccc23)nc2ccccc12", "Inhibition": 100}
{"smiles": "CC(=O)N[C@H](C(=O)Nc1ccc(-c2ccc(-c3nc4cc(C(F)(F)F)ccc4[nH]3)cc2)cc1)C(C)C", "Inhibition": 88}
{"smiles": "CC(C)N(Cc1ccc(-c2ccc(C(F)(F)F)cc2)cc1)C(=O)Cn1c(SCc2cccc(F)c2F)cc(=O)c2cc(CN3CCCCC3)ccc21.Cl", "Inhibition": 100}
{"smiles": "CN1CCC(N2CCN(Cc3cccc(-c4ccc(-c5nc6cc(C(F)(F)F)ccc6[nH]5)cc4)c3)CC2)CC1.O=C(O)C(F)(F)F", "Inhibition": 100}
{"smiles": "Cl.N=c1n(Cc2ccc(Cl)cc2)c2ccccc2n1CC(O)c1ccc(Cl)c(Cl)c1", "note": "(stereo not given)", "Inhibition": 98}
{"smiles": "CCc1cn2c3c(cc(C(=O)N[C@@H](Cc4cccc(F)c4)[C@H](O)CNC4CCOCC4)cc13)N(C)S(=O)(=O)CC2.O=CO", "Inhibition": 97}
{"smiles": "COc1cc(Nc2nccc(Nc3ccc4c(C)n[nH]c4c3)n2)cc2ccccc12.Cl", "Inhibition": 100}
{"smiles": "O=C(Nc1cc(C(F)(F)F)ccc1-n1cncn1)C1(c2ccccc2)CC1", "Inhibition": 100}
{"smiles": "Cc1cccc2nc(-c3ccc(-c4ccc(NC(=O)Nc5ccc(F)c(F)c5F)cc4)cc3)[nH]c12", "Inhibition": 100}
{"smiles": "COc1ccc2c(NN=Cc3cccc(Cl)c3)ccnc2c1", "Inhibition": 100}
{"smiles": "CCn1c(Sc2ccc(C#N)c([N+](=O)[O-])c2)nnc1-c1ccc(OC)cc1", "Inhibition": 98}
{"smiles": "O=C1CC(C(=O)O)CC(=O)N1", "Inhibition": 94}
{"smiles": "CCC(C)NC(=O)Nc1ccc(-c2cccc(-c3nc4cccc(C)c4[nH]3)c2)cc1", "note": "(stereo not given)", "Inhibition": 100}
{"smiles": "Clc1cc(Cl)c2cc(CNCCCNc3ccc4ccccc4n3)[nH]c2c1.O=C(O)C(F)(F)F", "Inhibition": 99}
{"smiles": "COc1ccc2nccc([C@@H](O)CN3CCC(NCc4ccc5c(n4)NCCC5)CC3)c2c1", "Inhibition": 100}
{"smiles": "Cl.Oc1ccc(Cc2cc(Oc3c(I)cc(CCc4ncc[nH]4)cc3I)ccc2O)cc1", "Inhibition": 100}
{"smiles": "O=C(NCc1cccc(F)c1)Nc1cccc(-c2ccc(-c3nc4cc(C(F)(F)F)ccc4[nH]3)cc2)c1", "Inhibition": 98}
{"smiles": "CCCCN(CCCC)CCCN(CCCN(CCCC)CCCC)c1cc(C)nc(Nc2ccc(Br)cc2)n1.O=C(O)C(=O)O", "Inhibition": 99}
{"smiles": "CC(C)c1cc2c(ccc3nc(N)nc(N)c32)o1", "Inhibition": 99}
{"smiles": "COc1ccc(CNCc2cccc(-c3csc(-c4nc5ccccc5[nH]4)c3)c2)cc1.O=C(O)C(F)(F)F", "Inhibition": 100}
{"smiles": "CC1(CCc2ccccc2)N=C(N)N=C(N)C1c1ccc(Cl)c(Cl)c1.Cl", "note": "(stereo not given)", "Inhibition": 98}
{"smiles": "Cn1cc(C(=O)Nc2cccc(-c3cccc(-c4nc5cc(F)ccc5[nH]4)c3)c2)n(C)c1=O", "Inhibition": 98}
{"smiles": "CC(C)CCN1CCCN(Cc2cccc(NC(=O)c3ccc(-c4ccccc4)cc3)c2)CC1.O=C(O)C(F)(F)F", "Inhibition": 92}
{"smiles": "N=C(N)Nc1ccc(C(=O)O)c(O)c1", "Inhibition": 94}
{"smiles": "CN1C(=CC(=O)NC(=O)c2ccccc2)C(C)(C)c2ccccc21", "Inhibition": 93}
{"smiles": "CS(=O)(=O)c1cccc(-c2cnc(N)c3cc(-c4ccc(F)cc4)ccc23)c1", "Inhibition": 91}
{"smiles": "CCn1nc(C(=O)NC2CCOc3ccccc32)c2ccccc2c1=O", "note": "(stereo not given)", "Inhibition": 86}
{"smiles": "COc1ccccc1Nc1nc(C)cc(NCc2ccc(-c3c(C)noc3C)cc2)n1", "Inhibition": 98}
{"smiles": "CCc1nc2c(cnn2CC)c(NC2CCOCC2)c1CNC(=O)c1ccoc1C", "Inhibition": 97}
{"smiles": "COc1ccccc1-n1c(SCC(=O)c2ccc3c(c2)CC(=O)N3C)nnc1-c1cccs1", "Inhibition": 95}
{"smiles": "Cc1cccc(C(O)CNc2ccnc(Nc3cccc(-c4csc(C)n4)c3)n2)c1", "note": "(stereo not given)", "Inhibition": 99}
{"smiles": "COc1ccc2ncc(Cl)c([C@@H](O)CN3CCC(NCc4cc5c(cn4)OCCO5)CC3)c2c1.Cl", "Inhibition": 100}
{"smiles": "CN(C)C(=O)c1cc(CNCc2ccccc2)ccc1-c1cccc(CNCc2ccc(-c3ccccc3)cc2)c1.O=C(O)C(F)(F)F", "Inhibition": 90}
